ChEMBL document CHEMBL1961873, “Compounds: GSK PKIS; Assays: Nanosyn kinase panel” (2012)

Columns and labels:
[1] = target: T1, Tyrosine-protein kinase receptor TYRO3 (Homo sapiens) (UniProt Q06418); conditions: at 1 µM
T1 sequence (whole entry): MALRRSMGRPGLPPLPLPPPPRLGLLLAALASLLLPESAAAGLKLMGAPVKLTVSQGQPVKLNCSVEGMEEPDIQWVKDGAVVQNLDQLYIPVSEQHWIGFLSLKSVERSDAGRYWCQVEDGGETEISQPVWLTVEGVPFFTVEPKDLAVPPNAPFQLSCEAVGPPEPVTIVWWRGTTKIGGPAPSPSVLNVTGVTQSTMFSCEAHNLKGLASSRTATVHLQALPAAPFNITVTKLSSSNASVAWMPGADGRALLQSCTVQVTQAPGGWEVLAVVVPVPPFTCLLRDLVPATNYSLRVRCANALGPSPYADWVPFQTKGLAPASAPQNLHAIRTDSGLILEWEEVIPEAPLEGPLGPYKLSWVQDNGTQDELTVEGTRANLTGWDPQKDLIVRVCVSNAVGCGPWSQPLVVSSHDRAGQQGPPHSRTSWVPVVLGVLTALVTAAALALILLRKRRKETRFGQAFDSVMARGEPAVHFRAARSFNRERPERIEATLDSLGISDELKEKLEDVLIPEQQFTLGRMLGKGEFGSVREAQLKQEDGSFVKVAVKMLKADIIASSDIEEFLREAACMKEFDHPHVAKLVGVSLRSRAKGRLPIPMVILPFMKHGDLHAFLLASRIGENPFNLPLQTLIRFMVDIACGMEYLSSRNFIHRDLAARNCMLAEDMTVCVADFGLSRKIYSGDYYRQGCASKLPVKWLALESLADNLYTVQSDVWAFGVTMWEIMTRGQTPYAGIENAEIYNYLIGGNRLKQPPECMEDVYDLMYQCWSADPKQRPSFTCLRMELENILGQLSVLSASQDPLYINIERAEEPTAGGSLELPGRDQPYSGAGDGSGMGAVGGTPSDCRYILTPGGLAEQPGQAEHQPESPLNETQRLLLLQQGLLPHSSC

[2] = target: Tyrosine-protein kinase Yes (Homo sapiens) (UniProt P07947); conditions: at 0.1 µM
Tyrosine-protein kinase Yes (Homo sapiens), sequence (P07947 2-543 limits assumed): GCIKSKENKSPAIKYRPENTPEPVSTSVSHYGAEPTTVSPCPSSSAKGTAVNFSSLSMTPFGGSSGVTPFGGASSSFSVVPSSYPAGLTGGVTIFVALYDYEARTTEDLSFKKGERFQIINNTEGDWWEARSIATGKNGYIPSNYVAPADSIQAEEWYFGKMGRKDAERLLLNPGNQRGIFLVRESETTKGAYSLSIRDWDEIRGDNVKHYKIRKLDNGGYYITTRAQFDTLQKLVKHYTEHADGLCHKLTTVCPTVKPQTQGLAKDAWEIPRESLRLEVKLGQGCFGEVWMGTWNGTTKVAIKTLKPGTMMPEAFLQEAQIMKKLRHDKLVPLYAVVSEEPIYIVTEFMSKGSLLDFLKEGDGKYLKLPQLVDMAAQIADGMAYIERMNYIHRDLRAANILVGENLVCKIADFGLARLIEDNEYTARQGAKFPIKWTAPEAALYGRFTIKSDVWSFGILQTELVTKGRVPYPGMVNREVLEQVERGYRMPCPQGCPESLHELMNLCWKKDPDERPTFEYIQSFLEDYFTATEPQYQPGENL

[3] = target: Tyrosine-protein kinase Yes (Homo sapiens) (UniProt P07947); conditions: at 1 µM
[4] = target: T2, Tyrosine-protein kinase ZAP-70 (Homo sapiens) (UniProt P43403); conditions: at 0.1 µM
T2 sequence (whole entry): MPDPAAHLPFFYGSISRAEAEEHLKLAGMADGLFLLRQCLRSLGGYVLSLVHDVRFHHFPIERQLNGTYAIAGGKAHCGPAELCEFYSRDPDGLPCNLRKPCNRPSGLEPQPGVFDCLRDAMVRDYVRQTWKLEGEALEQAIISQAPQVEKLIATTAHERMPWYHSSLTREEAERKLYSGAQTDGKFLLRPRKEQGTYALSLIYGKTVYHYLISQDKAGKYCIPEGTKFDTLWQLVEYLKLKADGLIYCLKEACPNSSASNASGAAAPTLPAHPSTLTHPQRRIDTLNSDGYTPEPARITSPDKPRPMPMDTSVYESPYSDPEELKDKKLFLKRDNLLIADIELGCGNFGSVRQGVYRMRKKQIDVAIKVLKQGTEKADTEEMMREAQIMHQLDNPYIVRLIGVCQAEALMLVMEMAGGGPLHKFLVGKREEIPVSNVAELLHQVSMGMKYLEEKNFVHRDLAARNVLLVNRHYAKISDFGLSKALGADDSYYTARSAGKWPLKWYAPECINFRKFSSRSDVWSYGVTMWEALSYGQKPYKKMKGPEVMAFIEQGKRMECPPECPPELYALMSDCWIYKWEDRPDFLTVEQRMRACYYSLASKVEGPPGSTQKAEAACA

[5] = target: T2, Tyrosine-protein kinase ZAP-70 (Homo sapiens); conditions: at 1 µM
[6] = target: Serine/threonine-protein kinase B-raf (Homo sapiens) (UniProt P15056); conditions: at 0.1 µM
Serine/threonine-protein kinase B-raf (Homo sapiens), sequence (P15056 whole entry): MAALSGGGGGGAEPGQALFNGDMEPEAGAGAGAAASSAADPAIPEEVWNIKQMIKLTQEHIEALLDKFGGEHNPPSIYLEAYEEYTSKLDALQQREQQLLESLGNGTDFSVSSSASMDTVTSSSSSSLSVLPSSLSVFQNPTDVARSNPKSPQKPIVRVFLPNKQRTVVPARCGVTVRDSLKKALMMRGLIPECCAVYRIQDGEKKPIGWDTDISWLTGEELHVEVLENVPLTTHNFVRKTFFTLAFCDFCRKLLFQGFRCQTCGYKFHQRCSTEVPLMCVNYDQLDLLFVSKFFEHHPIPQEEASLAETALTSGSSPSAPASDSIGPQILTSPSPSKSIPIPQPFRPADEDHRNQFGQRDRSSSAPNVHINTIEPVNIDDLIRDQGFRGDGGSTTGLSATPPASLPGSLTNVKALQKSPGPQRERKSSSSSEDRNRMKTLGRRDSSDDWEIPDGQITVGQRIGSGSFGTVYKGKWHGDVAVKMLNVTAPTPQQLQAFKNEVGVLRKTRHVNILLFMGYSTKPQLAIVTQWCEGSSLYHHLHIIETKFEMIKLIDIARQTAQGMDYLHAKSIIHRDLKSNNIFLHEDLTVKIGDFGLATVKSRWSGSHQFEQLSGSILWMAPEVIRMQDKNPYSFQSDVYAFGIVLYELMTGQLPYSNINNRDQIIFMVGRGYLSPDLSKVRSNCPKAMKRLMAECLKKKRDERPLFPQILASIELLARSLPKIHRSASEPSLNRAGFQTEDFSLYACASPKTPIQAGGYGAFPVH

[7] = target: Serine/threonine-protein kinase B-raf (Homo sapiens) (UniProt P15056); conditions: at 1 µM
[8] = system: Serine/threonine-protein kinase B-raf (Homo sapiens), P15056 [V600E]; conditions: at 0.1 µM
Serine/threonine-protein kinase B-raf (Homo sapiens), P15056 [V600E], sequence (P15056 whole entry V600E): as the sequence (P15056 whole entry) above, with V600E counted along it

[9] = system: Serine/threonine-protein kinase B-raf (Homo sapiens), P15056 [V600E]; conditions: at 1 µM
[10] = target: RAF proto-oncogene serine/threonine-protein kinase (Homo sapiens) (UniProt P04049); conditions: at 0.1 µM
RAF proto-oncogene serine/threonine-protein kinase (Homo sapiens), sequence (P04049 whole entry): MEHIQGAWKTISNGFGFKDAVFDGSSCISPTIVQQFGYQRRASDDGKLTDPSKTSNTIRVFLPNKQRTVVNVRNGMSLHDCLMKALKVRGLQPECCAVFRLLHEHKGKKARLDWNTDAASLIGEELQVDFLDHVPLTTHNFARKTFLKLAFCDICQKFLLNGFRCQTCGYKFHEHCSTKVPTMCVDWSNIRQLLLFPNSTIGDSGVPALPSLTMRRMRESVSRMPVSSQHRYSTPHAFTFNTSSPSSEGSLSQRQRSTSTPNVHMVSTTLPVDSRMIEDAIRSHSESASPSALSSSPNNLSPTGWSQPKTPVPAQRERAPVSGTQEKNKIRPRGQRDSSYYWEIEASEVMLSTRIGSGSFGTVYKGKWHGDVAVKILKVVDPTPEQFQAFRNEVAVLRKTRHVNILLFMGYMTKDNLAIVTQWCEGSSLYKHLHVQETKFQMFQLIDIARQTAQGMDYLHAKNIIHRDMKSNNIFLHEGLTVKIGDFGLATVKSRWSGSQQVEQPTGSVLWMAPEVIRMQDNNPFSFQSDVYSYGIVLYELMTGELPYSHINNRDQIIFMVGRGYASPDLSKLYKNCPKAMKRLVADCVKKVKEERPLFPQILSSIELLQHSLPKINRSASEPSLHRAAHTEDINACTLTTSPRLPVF

[11] = target: RAF proto-oncogene serine/threonine-protein kinase (Homo sapiens) (UniProt P04049); conditions: at 1 µM
[12] = target: T3, Interleukin-1 receptor-associated kinase 4 (Homo sapiens) (UniProt Q9NWZ3); conditions: at 0.1 µM
T3 sequence (whole entry): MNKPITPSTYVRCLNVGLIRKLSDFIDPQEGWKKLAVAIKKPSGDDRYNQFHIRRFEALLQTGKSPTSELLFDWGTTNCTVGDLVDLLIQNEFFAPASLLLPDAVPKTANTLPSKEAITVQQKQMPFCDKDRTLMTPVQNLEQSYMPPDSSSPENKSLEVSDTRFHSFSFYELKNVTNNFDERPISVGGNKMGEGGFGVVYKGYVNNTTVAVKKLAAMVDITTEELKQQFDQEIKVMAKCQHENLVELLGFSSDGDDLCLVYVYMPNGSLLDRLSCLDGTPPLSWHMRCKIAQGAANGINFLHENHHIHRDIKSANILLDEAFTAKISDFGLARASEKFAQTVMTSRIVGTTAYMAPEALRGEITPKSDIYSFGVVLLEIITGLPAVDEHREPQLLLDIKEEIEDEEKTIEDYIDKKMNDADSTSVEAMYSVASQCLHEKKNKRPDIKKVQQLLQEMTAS

[13] = target: T3, Interleukin-1 receptor-associated kinase 4 (Homo sapiens); conditions: at 1 µM
[14] = target: Leucine-rich repeat serine/threonine-protein kinase 2 (Homo sapiens) (UniProt Q5S007); conditions: at 0.1 µM
Leucine-rich repeat serine/threonine-protein kinase 2 (Homo sapiens), sequence (Q5S007 whole entry): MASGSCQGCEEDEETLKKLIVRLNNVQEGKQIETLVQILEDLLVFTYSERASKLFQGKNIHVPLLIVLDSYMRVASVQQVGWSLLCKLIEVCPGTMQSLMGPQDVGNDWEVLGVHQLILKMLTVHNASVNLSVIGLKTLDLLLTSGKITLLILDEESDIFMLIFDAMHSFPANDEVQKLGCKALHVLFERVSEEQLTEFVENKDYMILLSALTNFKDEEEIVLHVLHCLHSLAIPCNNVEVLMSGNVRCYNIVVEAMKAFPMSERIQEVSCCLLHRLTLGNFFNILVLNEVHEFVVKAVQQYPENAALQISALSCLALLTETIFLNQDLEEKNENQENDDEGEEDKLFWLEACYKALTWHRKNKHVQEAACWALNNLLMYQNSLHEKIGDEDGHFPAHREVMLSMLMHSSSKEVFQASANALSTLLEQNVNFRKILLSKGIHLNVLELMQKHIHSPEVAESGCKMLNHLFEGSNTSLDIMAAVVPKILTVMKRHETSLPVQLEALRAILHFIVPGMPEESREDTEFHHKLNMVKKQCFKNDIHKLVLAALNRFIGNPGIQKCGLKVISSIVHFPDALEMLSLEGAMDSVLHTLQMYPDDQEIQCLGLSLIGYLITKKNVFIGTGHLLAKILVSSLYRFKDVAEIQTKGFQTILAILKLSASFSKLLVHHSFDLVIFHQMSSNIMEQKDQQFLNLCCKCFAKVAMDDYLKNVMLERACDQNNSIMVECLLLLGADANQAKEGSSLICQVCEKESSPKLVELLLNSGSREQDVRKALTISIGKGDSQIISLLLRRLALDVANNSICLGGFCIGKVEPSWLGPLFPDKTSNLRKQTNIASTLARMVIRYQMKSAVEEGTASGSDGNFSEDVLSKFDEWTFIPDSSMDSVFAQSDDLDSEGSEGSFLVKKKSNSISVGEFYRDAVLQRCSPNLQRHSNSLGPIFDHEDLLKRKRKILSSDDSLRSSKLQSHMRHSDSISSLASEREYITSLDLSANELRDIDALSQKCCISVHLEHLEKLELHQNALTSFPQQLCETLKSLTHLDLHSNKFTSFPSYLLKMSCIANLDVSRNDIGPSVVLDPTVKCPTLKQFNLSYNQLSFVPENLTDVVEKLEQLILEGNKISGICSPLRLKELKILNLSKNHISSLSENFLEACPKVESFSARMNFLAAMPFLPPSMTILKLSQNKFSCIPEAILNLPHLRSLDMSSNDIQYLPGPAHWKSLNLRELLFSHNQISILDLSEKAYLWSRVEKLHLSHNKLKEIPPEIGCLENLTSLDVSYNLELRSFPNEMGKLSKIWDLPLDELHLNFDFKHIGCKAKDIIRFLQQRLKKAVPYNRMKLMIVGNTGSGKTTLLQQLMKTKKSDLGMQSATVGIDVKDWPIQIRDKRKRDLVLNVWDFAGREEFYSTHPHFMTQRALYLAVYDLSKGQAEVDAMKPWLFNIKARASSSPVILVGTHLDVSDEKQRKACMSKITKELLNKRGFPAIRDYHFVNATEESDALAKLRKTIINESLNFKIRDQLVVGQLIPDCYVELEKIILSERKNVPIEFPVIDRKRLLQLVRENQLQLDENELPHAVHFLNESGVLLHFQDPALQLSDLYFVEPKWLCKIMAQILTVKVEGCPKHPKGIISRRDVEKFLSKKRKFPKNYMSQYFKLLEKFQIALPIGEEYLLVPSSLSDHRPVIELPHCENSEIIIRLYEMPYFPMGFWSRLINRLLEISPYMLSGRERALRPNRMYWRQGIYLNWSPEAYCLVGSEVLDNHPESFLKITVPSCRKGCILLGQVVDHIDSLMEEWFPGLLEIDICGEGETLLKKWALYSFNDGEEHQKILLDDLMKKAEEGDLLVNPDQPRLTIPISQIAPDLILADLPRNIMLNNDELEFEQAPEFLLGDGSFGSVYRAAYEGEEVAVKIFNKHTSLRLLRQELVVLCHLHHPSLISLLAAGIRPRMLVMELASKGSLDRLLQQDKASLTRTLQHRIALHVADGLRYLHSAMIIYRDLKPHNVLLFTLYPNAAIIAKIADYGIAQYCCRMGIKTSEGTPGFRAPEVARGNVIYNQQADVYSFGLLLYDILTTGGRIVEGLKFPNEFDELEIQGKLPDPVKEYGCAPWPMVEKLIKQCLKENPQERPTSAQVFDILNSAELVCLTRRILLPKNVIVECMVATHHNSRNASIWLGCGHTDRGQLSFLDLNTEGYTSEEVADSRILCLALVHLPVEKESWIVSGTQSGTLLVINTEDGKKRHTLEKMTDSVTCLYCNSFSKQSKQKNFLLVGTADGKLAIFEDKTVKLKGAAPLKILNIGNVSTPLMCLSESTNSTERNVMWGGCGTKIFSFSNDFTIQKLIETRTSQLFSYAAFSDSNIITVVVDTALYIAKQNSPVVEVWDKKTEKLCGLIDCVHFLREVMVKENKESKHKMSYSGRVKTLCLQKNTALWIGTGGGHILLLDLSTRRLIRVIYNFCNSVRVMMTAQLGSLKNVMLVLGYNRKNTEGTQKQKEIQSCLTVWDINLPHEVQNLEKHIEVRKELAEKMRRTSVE

[15] = target: Leucine-rich repeat serine/threonine-protein kinase 2 (Homo sapiens) (UniProt Q5S007); conditions: at 1 µM
[16] = system: Leucine-rich repeat serine/threonine-protein kinase 2 (Homo sapiens), Q5S007 [G2019S]; conditions: at 0.1 µM
Leucine-rich repeat serine/threonine-protein kinase 2 (Homo sapiens), Q5S007 [G2019S], sequence (Q5S007 whole entry G2019S): as the sequence (Q5S007 whole entry) above, with G2019S counted along it

[17] = system: Leucine-rich repeat serine/threonine-protein kinase 2 (Homo sapiens), Q5S007 [G2019S]; conditions: at 1 µM

| Compound | inhibition [1] [%] | inhibition [2] [%] | inhibition [3] [%] | inhibition [4] [%] | inhibition [5] [%] | inhibition [6] [%] | inhibition [7] [%] | inhibition [8] [%] | inhibition [9] [%] | inhibition [10] [%] | inhibition [11] [%] | inhibition [12] [%] | inhibition [13] [%] | inhibition [14] [%] | inhibition [15] [%] | inhibition [16] [%] | inhibition [17] [%] |
| --- | --- | --- | --- | --- | --- | --- | --- | --- | --- | --- | --- | --- | --- | --- | --- | --- | --- |
| Cc1ccc(C(=O)NC2CCCCC2)cc1-c1ccc(C(=O)NCC2CC2)cc1 | -0.08 | 1.31 | 1.09 | 2.48 | 6.15 | 3.92 | 3.21 | 3.15 | 3.03 | 4.27 | 0.13 | -1.27 | 1.67 | 6.21 | 6.84 | 3.47 | 3.31 |
| CC(=O)Nc1cccc(C#Cc2cncnc2Nc2ccc(OCc3cccc(F)c3)c(Cl)c2)n1 | 1.63 | 4.46 | 10.7 | 2.6 | -0.49 | -1.65 | -3.08 | -2.42 | -2.04 | 0.47 | -2.95 | -0.61 | -0.89 | 3.07 | 4.78 | 2.03 | 5 |
| CCc1cccc(NC(=O)Nc2ccc(Oc3ccc4nc(NC(=O)OC)[nH]c4c3)cc2)c1 | 21.4 | 0.83 | -1.93 | 0.4 | -1.32 | 9.12 | 12.2 | 9.23 | 13.8 | -5.43 | 4.58 | 0.53 | 1.04 | 9.23 | 8.78 | 5.51 | 8.2 |
| Fc1cccc(COc2ccc(Nc3ncnc4cc(-c5ccc[nH]5)sc34)cc2Cl)c1 | 3.81 | 2.17 | 9.41 | -0.46 | -0.93 | 3.64 | 2.48 | 3.55 | 2.69 | 5.88 | 1.43 | 7.16 | 1.69 | -4.42 | -3.46 | -1.54 | 0.39 |
| CS(=O)(=O)CCNCc1nc(-c2ccc3ncnc(Nc4ccc(F)c(Cl)c4)c3c2)cs1 | 3.05 | -0.53 | 9.54 | -0.36 | -0.71 | 1.66 | 3.47 | 1.41 | 3.88 | -0.76 | -0.82 | 0.41 | 1.35 | 2.13 | 5.82 | 1.31 | 2.37 |
| [O-][S+]1CCN(Cc2ccc(-c3ccc4ncnc(Nc5ccc(OCc6ccccc6)c(F)c5)c4c3)o2)CC1 | 3.36 | 5.74 | 30.5 | 2.48 | 1.13 | 2.02 | 5.8 | 2.97 | 6.44 | -0.54 | -3.42 | 3.06 | 1.06 | 2.89 | 2.77 | 2.32 | 8.38 |
| Nc1ncnc2occ(-c3ccc(NC(=O)Nc4cccc(C(F)(F)F)c4)cc3)c12 | 32.2 | 7.17 | 45.7 | 1.4 | 1.43 | 7.07 | 13.3 | 5.78 | 13.5 | 0.71 | -2.58 | 2.03 | 2.34 | 17.1 | 57.9 | 13.1 | 42.8 |
| COc1ccc(-c2nn3ncccc3c2-c2ccnc(Nc3ccc(Cl)c(C(F)(F)F)c3)n2)cc1 | 3.05 | 7.39 | 46.2 | 0.91 | -1.1 | 3.94 | 4.03 | 3.98 | 3.99 | -1.5 | -8.01 | 2.17 | 0.42 | 0.37 | 1.12 | 2.99 | 3.98 |
| CS(=O)(=O)CCNCc1ccc(-c2ccc3ncnc(Nc4ccc(OCc5cccc(F)c5)c(C(F)(F)F)c4)c3c2)o1 | 3.6 | 0.9 | 5.19 | -4.38 | -2.61 | 6.3 | 6.29 | 7.33 | 6.22 | 2.93 | 12.1 | 4.38 | 1.89 | 0.82 | 1.68 | 3.39 | 2.93 |
| CN(C)c1cc2c(Nc3ccc4nc(Cc5ccccc5)[nH]c4c3)ncnc2cn1 | 4.25 | 9.2 | 37 | 6.34 | 12.4 | 7.82 | 7.35 | 7.73 | 11.2 | -7.41 | -7.27 | 2.36 | 1.94 | 5.94 | 7.11 | 5.3 | 13.7 |
| O=C1NC(=O)C(c2cccc(Cl)c2)=C1Nc1ccc(O)c(Cl)c1 | 0.29 | 2.84 | 2.76 | 1.5 | 2.74 | 1.14 | 6 | 0.91 | 7.11 | 0.68 | 3.11 | 2.97 | 0.96 | 4.5 | 18.4 | 4.28 | 30 |
| CCn1c(-c2nonc2N)nc2cncc(C(=O)N3CCNCC3)c21 | 2.14 | 2.93 | 3.85 | 2.85 | 4.99 | 9.15 | 11.5 | 6.08 | 5.58 | 4.15 | -2.31 | 2.74 | 3.54 | 1.69 | 0.35 | 3.72 | 7.17 |
| CN1CCC(C(=O)Nc2n[nH]c3nnc(-c4ccccc4)cc23)CC1 | 5.28 | 3.36 | 3.47 | 4.09 | 5.43 | 7.26 | 7.83 | 8.27 | 7.58 | 16.6 | 8.96 | 1.96 | 2.54 | 1.09 | 3.72 | 3.14 | 6.96 |
| Cc1nnc(-c2ccc(C)c(-c3ccc(C(=O)Nc4cccc(C#N)c4)cc3)c2)o1 | 1.98 | 1.42 | 5.81 | 2.77 | 3.12 | 3.86 | 3.97 | 3.34 | 3.85 | -4.37 | -9.42 | 4.13 | 0.84 | 0.06 | 0.83 | 2.49 | 7.62 |
| Cc1nn(C)c2cc(N(C)c3ccnc(Nc4cccc(S(N)(=O)=O)c4)n3)ccc12 | 29.9 | 9.9 | 45.6 | -2.66 | 16 | 4.26 | 7.71 | 4.01 | 6.87 | -2.36 | 3.83 | 2.51 | 6.18 | 1.65 | 7 | 4.07 | 12.3 |
